Experimental data: PubChem BioAssay AID1159580 (chemical genetic matrix, 2015)
Hit rate of the full screen: of about 5,500 compounds, about 2,000 (36%) were called active. Roughly 18% stayed inconclusive and do not appear here. No stated cut-off is given here; in the data, active means normalized growth mostly below about 0.91 (no sharp cut-off); inconclusive means no clear call, values can overlap the other calls; inactive means mostly above about 0.92. The list shows a part of the results.

Experiment: chemical genetic growth profiling, strain panel (AID 1159580);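 further: tested at 20 µM; growth read once vehicle control cultures reached saturation at 30 °C; 1 = growth at the plate median or of vehicle wells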
Conditions: S. cerevisiae deletion strains, growth OD

Measured: normalized growth

NC(=O)OCC(COC(N)=O)c1ccccc1
inactive: locus YAL040C, strain CLN3, stronger effect = lower value 1.03 | locus YCL061C, strain MRC1 (second series), stronger effect = lower value 1.01 | locus YDR150W, strain NUM1, stronger effect = lower value 1 | locus YDR363W, strain ESC2, stronger effect = lower value 1 | locus YER002W, strain NOP16, stronger effect = lower value 0.999 | locus YGR229C, strain SMI1, stronger effect = lower value 0.991 | locus YHR030C, strain SLT2, stronger effect = lower value 0.975 | locus YHR079C, strain IRE1, stronger effect = lower value 0.991 | locus YJL095W, strain BCK1, stronger effect = lower value 0.959 | locus YJR066W, strain TOR1, stronger effect = lower value 0.932 | locus YLR113W, strain HOG1, stronger effect = lower value 0.99 | locus YMR307W, strain GAS1, stronger effect = lower value 0.985 | locus YNL153C, strain GIM3, stronger effect = lower value 1.04 | locus YNL175C, strain NOP13, stronger effect = lower value 0.999 | locus YNL183C, strain NPR1, stronger effect = lower value 0.945 | locus YNL197C, strain WHI3, stronger effect = lower value 1 | locus YNL224C, strain SQS1, stronger effect = lower value 1.03 | locus YNL322C, strain KRE1, stronger effect = lower value 1.02 | locus YOR083W, strain WHI5 (second series), stronger effect = lower value 1.02 | locus YOR231W, strain MKK1, stronger effect = lower value 0.976 | locus YPL241C, strain CIN2, stronger effect = lower value 1.01 | locus YPL256C, strain CLN2, stronger effect = lower value 0.976
